Bioassay records from PubChem.
DT40 TDP1 CPT: growth inhibition of DT40 Tdp1-/-;hTDP1 cells with camptothecin (screen for TDP1 inhibitors) | 420,000 compounds, 12% hits | AID 686979 | Potency, µM (series often up to 46.2 µM), for the others: at the top dose activity change, negative = growth inhibition, most hits filed as inhibitors | chicken DT40 Tdp1-/-;hTDP1 cells + 20 nM CPT, ATP luminescence, 48 h; note: potency is the fitted concentration of half-maximal effect; % is set by controls: 0 for no effect and ±100 for the full control effect; nearly all actives have a fitted effect of over 55% in size
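Chicken DT40 Tdp1-/- cells stably complemented with human TDP1 were seeded at 400 cells/well in medium containing 20 nM camptothecin, exposed to pin-transferred compounds, and grown at 37 °C for at least 48 hr. Viability was read as ATP luminescence.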
TDP1 block: TDP1 (human) enzyme inhibition. AID 485290. Q9NUW8. 350,000 compounds, 0.28% hits. Potency, µM (doses to about 130 µM), for inactives: at the highest dose activity change, negative = inhibition, hits mostly inhibitors. recombinant TDP1, AlphaScreen DNA substrate cleavage; note: potency is the fitted concentration of half-maximal effect; % is set by controls: 0 for no effect and ±100 for the full control effect; nearly all actives have a fitted effect of over 40% in size
Target sequence (Q9NUW8 whole entry, looked up): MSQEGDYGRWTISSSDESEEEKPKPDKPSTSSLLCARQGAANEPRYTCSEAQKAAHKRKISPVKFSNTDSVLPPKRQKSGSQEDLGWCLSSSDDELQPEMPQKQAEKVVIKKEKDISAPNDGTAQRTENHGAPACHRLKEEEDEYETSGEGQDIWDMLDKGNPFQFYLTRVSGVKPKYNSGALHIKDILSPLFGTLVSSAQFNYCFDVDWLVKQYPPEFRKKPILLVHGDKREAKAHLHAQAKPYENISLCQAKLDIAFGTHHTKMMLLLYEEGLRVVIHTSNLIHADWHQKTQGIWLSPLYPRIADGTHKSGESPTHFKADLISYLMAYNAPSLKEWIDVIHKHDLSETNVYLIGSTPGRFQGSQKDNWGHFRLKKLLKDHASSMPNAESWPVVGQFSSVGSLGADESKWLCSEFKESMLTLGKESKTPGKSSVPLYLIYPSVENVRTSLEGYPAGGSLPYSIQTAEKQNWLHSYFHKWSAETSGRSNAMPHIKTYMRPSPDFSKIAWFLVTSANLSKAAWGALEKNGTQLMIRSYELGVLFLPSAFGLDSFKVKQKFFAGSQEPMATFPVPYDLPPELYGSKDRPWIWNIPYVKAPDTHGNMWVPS
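Here, a 5' biotin and 3' phosphotyrosine-FITC DNA oligonucleotide reports Tdp1 activity: intact substrate bridges AlphaScreen beads, while cleavage leaves a 3' phosphate and drops signal. All incubations at room temperature.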
HepG2 tox: kills HepG2 cells in TGF-b inhibitor counter-screen. Potency, µM (doses to about 46.1 µM), for the others: at the top dose activity change, negative = cytotoxicity, most hits filed as cytotoxic. HepG2 CAGA-GFP viability, ATP luminescence, 18 h. 410,000 compounds, 0.76% hits. AID 588856; note: potency is the fitted concentration of half-maximal effect
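CellTiter-Glo luminescence gave cytotoxicity after 18 hours at 37 degrees C. The cells were HepG2 CAGA-GFP in 1% FBS DMEM, stimulated with 500 pg/mL TGF-beta after compound addition. %Activity was normalised to no-cell wells (complete cell-killing) and DMSO (no toxicity), and curves were fitted and classified.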
TDP1 cell noCPT: qHTS for Inhibitors of human tyrosyl-DNA phosphodiesterase 1 (TDP1): qHTS in cells in absence of CPT; 420,000 compounds, 15% hits; Potency, µM (highest dose often 46.2 µM), for the others: at the highest dose activity change, negative = growth inhibition, hits mostly inhibitors; DT40 Tdp1-/- hTDP1 cells, no CPT, ATP luminescence, 48 h; AID 686978, 2013; note: potency is the fitted concentration of half-maximal effect; % is set by controls: 0 for no effect and ±100 for the full control effect; nearly all actives have a fitted effect of over 55% in size
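Cells were dispensed at 400 per well, compounds added by pin tool, plates incubated ≥48 hr at 37 °C, then CellTiter-Glo added for 30 min at room temperature before luminescence reading. Line: DT40 Tdp1-/- complemented with hTDP1; camptothecin omitted.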
TGFb SMAD3 inh: blocks TGF-b signaling; HepG2 CAGA-GFP TGF-b/SMAD3 reporter, GFP fluorescence, 18 h; TGF-beta stimulated, 500 pg/mL final; 410,000 compounds, 1.2% hits; Potency, µM (top dose mostly 46.1 µM), without a hit: top-dose activity, negative = inhibition, actives largely listed as inhibitors; note: potency is the fitted concentration of half-maximal effect; % is set by controls: 0 for no effect and ±100 for the full control effect; nearly all actives have a fitted effect of over 65% in size
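TGF-beta reporter screen: HEPG2 CAGA-GFP, 1% FBS, 500 pg/mL TGF-beta final, 18 h; per-cell GFP summed per well; curves fitted and categorized by class.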
IL-1B inflam inh: blocks inflammasome-driven IL-1 beta release | THP-1 LPS/ATP IL-1B secretion, AlphaLISA, 16 h; stronger effect = lower value | activity change, % at 57.5 µM | 360,000 compounds, 4.7% hits; in the data active = activity change below about -50%; inconclusive = mostly about -30% to -49%; note: % is set by controls: 0 for no effect and ±100 for the full control effect
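THP-1 cells pretreated 1 hr with compounds (up to 57.5 uM final), then stimulated with LPS (250 ng/mL final) plus ATP (1.25 mM final); secreted IL-1B measured by AlphaLISA after 16 hr, decreased signal indicating inhibition.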
An asterisk follows results filed as active; i = inactive; ? = inconclusive; / = no result given; [ ] = another dose, or the depositor's remark. Compounds with a hit are over-represented: about 19% of the library has one in this group of screens. Unless noted, calls come from the whole dose curve; as a rule, active = well fitted curve in the direction sought with a large enough effect; inconclusive = small, poorly fitted or top-dose-only effect, or another doubt; inactive = no such curve, though single readings can be large; an effect the other way counts as inactive or inconclusive.

SMILES | DT40 TDP1 CPT | TDP1 block | HepG2 tox | TDP1 cell noCPT | TGFb SMAD3 inh | IL-1B inflam inh
COc1cccc(-c2nc(CS(=O)(=O)CC(=O)Nc3ccccc3C)c(C)o2)c1 | 4.5% | 2.9% | -32.8% | ? | -13.8% | 8.3
Cc1csc(C(=O)O)c1-n1cccc1 | -15.5% | 12.6µM* | -1.2% | -5.9% | -1.9% | 23.9
CCOc1cc(/C=N/NC(=O)c2cc3c(ccc4ccccc43)o2)ccc1O | 23.1µM* | 0.4% | -26.2% | ? | ? | -50.8*
O=C(O)c1ccc2c(c1)C(=O)N(c1ccc(Nc3ccccc3)cc1)C2=O | -10.0% | / | -2.0% | 4.8% | -15.0% | 3.0
CC(C)[C@@H](CC(=O)N[C@@H]1CCNC[C@H]1C(=O)N[C@H](CC(=O)N[C@@H](CCC(=O)O)CC(=O)O)Cc1c[nH]c2ccccc12)NC(=O)C[C@H](Cc1ccccc1)NC(=O)[C@@H]1CCCC[C@H]1N | / | 3.7% | / | / | / | /
Cc1cc(NC(=O)c2cc(Cl)ccc2Cl)no1 | ? | -1.0% | 2.2% | -3.7% | 10.8% | -8.7
CC(O)(c1cccc(F)c1)c1nc(/C=C/c2ccccc2)cs1 (stereo not given) | 18.4µM* | / | -55.4% | ? | ? | -3.7
Cc1nc2cc(NCc3nc4ccccc4n3Cc3ccccc3)ccc2n1C | 23.1µM* | 10.0% | -43.5% | ? | ? | -82.7*
CCc1ccc2oc(-c3ccc(NC(=O)c4cccc(Cl)c4Cl)cc3)nc2c1 | ? | -1.0%[2.28 µM] | -35.4% | ? | -23.9% | /
CC(C)CC(N)c1csc(NC(=O)Nc2ccccc2C(C)C)n1 (stereo not given) | ? | / | -98.2% | 14.6µM* | ? | ?
O=C(NC1CCCCC1)c1cc(S(=O)(=O)N2CCN(c3ccccc3)CC2)ccc1Cl | ? | 0.2% | -16.2% | ? | -0.1% | -8.7
CC(C)c1ccc(Nc2nc(N3CCOCC3)nc(N3CCOCC3)n2)cc1 | 18.4µM* | / | 3.4% | 18.4µM* | 8.3% | -8.4
Cc1cccc(NC(=O)CSc2nc3c([nH]c4ccccc43)c(=O)n2C)c1 | 8.2µM* | -4.3% | 29.6% | 11.6µM* | ? | 18.1
COc1cc(/C=C2/SC(N)=NC2=O)ccc1Oc1ccc([N+](=O)[O-])cc1[N+](=O)[O-] | 3.26µM* | 1.8% | -22.1% | 2.91µM* | -1.0% | 7.8
COc1ccc(O[C@H]2C=C[C@@H](c3ccccc3)O[C@H]2COC(=O)N2CCCCC2)cc1 | / | 5.8%[21 µM] | / | / | / | /
Cc1ccccc1OCc1nnc(SCCN2CCCC2)n1-c1ccccc1 | 23.1µM* | -2.4% | -33.4% | 20.6µM* | -25.7% | -7.1
CO[C@H]1C[C@H](O[C@H]2[C@H](C)[C@@H](O[C@@H]3O[C@H](C)C[C@H](N(C)C)[C@H]3OC(C)=O)[C@@H](C)C[C@]3(CO3)C(=O)[C@H](C)[C@@H](OC(C)=O)[C@@H](C)[C@@H](C)OC(=O)[C@@H]2C)O[C@@H](C)[C@@H]1OC(C)=O | 10.9%[21.1 µM] | / | / | -17.3%[21.1 µM] | / | /
CC(C)C[C@H](NC(=O)OCC1c2ccccc2-c2ccccc21)C(=O)O | -3.0% | / | -29.7% | -12.8% | -16.2% | 7.8
O=C(NCC(c1cccnc1)N1CCN(Cc2ccccc2)CC1)C(=O)Nc1ccc(F)cc1 (stereo not given) | 18.4µM* | 1.3% | -25.6% | 23.1µM* | -20.3% | /
O=C1c2ccccc2C(=O)N1CCCc1nc2ccccc2c(=O)n1Cc1ccco1 | 20.6µM* | 3.8% | 10.2% | 16.4µM* | 0.0% | -1.8
Cc1cccc(N2CCN(C(=O)CCN3C(=O)C4C5C=CC(C5)C4C3=O)CC2C)c1 (stereo not given) | -28.6% | 2.7% | -2.5% | 25.9µM* | 13.1% | -7.3
Cc1cccc(Cn2c(SCc3ccc(C(=O)NC4CCCCC4)cc3)nc3ccncc32)c1 | -8.8% | -2.0% | -35.3% | -18.9% | -9.1% | /
COc1cc(OC)c(/C=C/c2cc[n+](C)c3ccccc23)c(OC)c1 | 0.501µM* | / | -27.0% | 0.447µM* | ? | /
Cc1ccc[n+](CC(=O)Nc2ccc([N+](=O)[O-])cc2)c1 | 10.3µM* | / | -53.9% | 20.6µM* | ? | -79.8*
O=C1N(Cc2ccccc2)c2ccccc2C12OCCO2 | -1.0% | / | 3.7% | -24.3% | -10.6% | 17.8
SMILES | DT40 TDP1 CPT | TDP1 block | HepG2 tox | TDP1 cell noCPT | TGFb SMAD3 inh | IL-1B inflam inh
COc1cc2c(s1)c1cnn(Cc3ccccc3F)c(=O)c1n2C | / | -0.3% | / | / | / | /
Cc1ccc(-c2nnc(Nc3ccc(CC(N)=O)cc3)c3ccccc23)cc1S(=O)(=O)NCC1CCCO1 (stereo not given) | 0.9% | / | -45.7% | 3.3% | 0.3% | ?
COC(=O)c1ccc(CN(c2ccc(C)cc2)S(=O)(=O)c2ccc3c(c2)OCCO3)o1 | 11.6µM* | 6.1% | 10.9% | 16.4µM* | 19.4% | 37.8
Cc1ccc2nc(SCC(=O)O)nc(C)c2c1 | 9.6% | 7.6% | -0.9% | -1.6% | 2.6% | 2.7
COc1ccc(CSC(=S)NNc2ccccc2)cc1 | ? | / | 1.1% | 18.4µM* | 4.8% | 40.5
CNc1ncnc2c1ncn2[C@H]1CN(C2CCCC2)C[C@@H](CO)O1 | 1.64µM* | / | -2.9% | -9.0% | 2.8% | -3.2
Cc1cc(C)n2nc(C(=O)OCC(=O)N(C)Cc3ccccc3)nc2n1 | -1.5% | 0.2% | -4.0% | -0.8% | 7.9% | 0.7
COc1ccc(Br)cc1CNc1ccc2[nH]c(=O)[nH]c2c1 | -31.5% | 7.7% | -11.4% | -29.3% | 4.9% | -60.9*
NNc1ccc([N+](=O)[O-])c2[nH][nH]c(=O)c12 | -6.4% | / | 4.6% | 1.3% | -27.1% | -29.9
CCCn1nc(C(=O)NCC2COc3ccccc3O2)c2ccccc2c1=O (stereo not given) | ? | -3.7% | -35.2% | ? | -10.9% | 72.7
COc1ccc(-c2nc3c4ccccc4n(CC(=O)N4CCN(c5ccccc5F)CC4)c(=O)n3n2)cc1 | ? | 0.0% | 24.1% | ? | 8.0% | /
O=C(CSc1cn(CC(=O)N2CCCCC2)c2ccccc12)NCc1ccccc1Cl | 23.1µM* | 5.1% | 1.1% | ? | 0.0% | /
O=C(Nc1ccc(N2CCN(C(=O)c3cccs3)CC2)cc1)c1cccc(F)c1 | 16.4µM* | / | -6.9% | 20.6µM* | -6.7% | -88.6*
Cc1cc(C)n(-c2cccc(CN3CCC(CO)(Cc4ccccc4)CC3)c2)n1 | ? | 2.7% | -29.9% | 23.1µM* | -2.6% | -70.7*
N#Cc1ccc(C2=CC(=O)C[C@H](c3ccc4c(c3)OCO4)C2)cc1 | -26.0% | 3.7% | -21.0% | ? | 3.5% | -27.6
CC(=O)OC[C@H]1O[C@@H](O/N=C(\C)CCN2CCc3nc(-c4ccccc4)c(-c4ccccc4)cc3C2)[C@H](OC(C)=O)[C@@H](OC(C)=O)[C@H]1OC(C)=O | / | 1.6%[21 µM] | / | / | / | /
Cc1ccc(-n2nc(C)c3c(C(=O)NCc4ccc(F)cc4)cc(C)nc32)cc1 | -3.8% | 0.0% | -3.8% | ? | 0.4% | /
COc1ccc(N2CCN(S(=O)(=O)CCNC(=O)C3CC(=O)N(c4ccccc4)C3)CC2)cc1 (stereo not given) | ? | 0.8% | -13.0% | 0.4% | 1.0% | -3.4
